Experimental findings from PubChem BioAssay (NCI) are described below.

The panel holds about 83,000 compounds, 20% with a hit somewhere; the sample as a whole holds those more often.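 For each line, cells grew in 96-well plates with the test compound present at a single concentration for 48 hours.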 A number with no mark means an inactive call. Active and inactive are the calls of the source. How the source made its calls: active means growth percent below 10; inactive means the rest.

Test systems include RPMI-8226 leukemia; OVCAR-8 ovarian; OVCAR-5 ovarian; OVCAR-4 ovarian; SK-OV-3 ovarian; IGROV1 ovarian; OVCAR-3 ovarian; HS 578T breast; NCI/ADR-RES ovarian; T-47D breast; BT-549 breast; MDA-MB-435 melanoma; SW-620 colon; MCF7 breast; HCT-116 colon; HCC-2998 colon; KM12 colon.
What all share (assay): NCI-60 one-dose screen, 48 h (100 = growth as untreated, 0 = no growth, -100 = all killed)
Common to all, as to conditions: 10 µM unless noted

`COc1ncc2cc1NS(=O)(=O)c1cccc(c1)C(=O)NCC1=CC=C(S1)c1ncnc3c1SC2=C3C`: the growth with RPMI-8226 leukemia was -31.3% (active); with OVCAR-8 ovarian, 20.6%; with OVCAR-5 ovarian, -26.2% (active); in the assay with OVCAR-4 ovarian, -24.1% (active); in the assay with SK-OV-3 ovarian, 5.33% (active); with IGROV1 ovarian it was -24.5% (active). In addition, the growth in the assay with OVCAR-3 ovarian was -73.1% (active); in the assay with HS 578T breast, 12.7%; with NCI/ADR-RES ovarian, 10.6%; in the assay with T-47D breast it was -29% (active); in the assay with BT-549 breast, -52.7% (active); with MDA-MB-435 melanoma, -28.6% (active). For the same compound, the growth in the assay with SW-620 colon is 3.04% (active); with MCF7 breast it was -12.5% (active); with HCT-116 colon, -31.8% (active); with HCC-2998 colon, -43.1% (active); with KM12 colon, -62.1% (active).

For the compound `CCOC(=O)c1c(C)nc2c(c1N)CC(=O)N2Cc1cc(OC)c(OC)c(OC)c1`, the growth in the assay on RPMI-8226 leukemia is 40.9%; in the assay on OVCAR-8 ovarian, 61.9%; in the assay with OVCAR-5 ovarian, 93%; in the assay with OVCAR-4 ovarian, 51.3%; in the assay on SK-OV-3 ovarian, 57.2%; with OVCAR-3 ovarian, 23.5%. The growth in the assay with HS 578T breast was 65.1%; in the assay on NCI/ADR-RES ovarian, 17.6%; in the assay with T-47D breast, 28.7%; with BT-549 breast, 48.7%; in the assay with MDA-MB-435 melanoma it was 4.24% (active); in the assay with SW-620 colon, 33.4%. The growth with MCF7 breast was 26.9%; in the assay with HCT-116 colon, 20.5%; with HCC-2998 colon it was 65.6%; in the assay with KM12 colon it was 30.1%.

For the compound `CCOC(=O)Cn1c(=O)c2c3ccccc3n(C)c2n2nnc(-c3ccccc3)c12`, the growth with RPMI-8226 leukemia was 65%; with OVCAR-8 ovarian, 113%; in the assay on OVCAR-5 ovarian, 74.3%; in the assay with OVCAR-4 ovarian, 102%; in the assay on SK-OV-3 ovarian, 117%; with IGROV1 ovarian, 58.6%. The growth in the assay on OVCAR-3 ovarian was 100%; in the assay with HS 578T breast, 82.1%; in the assay on NCI/ADR-RES ovarian, 85.7%; with T-47D breast it was 95.1%; in the assay on BT-549 breast, 104%; in the assay with MDA-MB-435 melanoma, 99.1%. Also, the growth in the assay on SW-620 colon is 95.7%; with MCF7 breast, 81.8%; in the assay on HCT-116 colon, 65%; in the assay on HCC-2998 colon, 67.8%; in the assay on KM12 colon, 99.7%.

With `C#CCOc1ccc2ncnc(Nc3cccc(NC(=O)CCl)c3)c2c1`, the growth in the assay with RPMI-8226 leukemia was 64.2%; in the assay with OVCAR-8 ovarian, 54.6%; in the assay with OVCAR-5 ovarian, 104%; in the assay on OVCAR-4 ovarian, 82.7%; in the assay with SK-OV-3 ovarian, 113%; with IGROV1 ovarian, -37.7% (active). Further, the growth is 51.3% in the assay with OVCAR-3 ovarian; 90.5% in the assay with HS 578T breast; 90.8% in the assay with NCI/ADR-RES ovarian; 85.2% in the assay on T-47D breast; 68.6% with BT-549 breast; 81.7% in the assay with MDA-MB-435 melanoma. The growth with SW-620 colon was 33.5%; in the assay with MCF7 breast it was 41.9%; in the assay on HCT-116 colon it was 22.9%; in the assay with HCC-2998 colon, 99.4%; in the assay with KM12 colon, 71%.

Regarding `Cc1c2cc[nH]c(=O)c2c(C)c2c1[nH]c1ccc(OC(=O)c3ccccc3)cc12`, the growth was 40.2% in the assay with RPMI-8226 leukemia; 28.4% in the assay with OVCAR-8 ovarian; 53.1% in the assay on OVCAR-5 ovarian; 62.5% with OVCAR-4 ovarian; 8.11% (active) in the assay on SK-OV-3 ovarian; 30.6% in the assay with IGROV1 ovarian. Further, the growth was 44.3% in the assay with OVCAR-3 ovarian; 19.3% with HS 578T breast; 27.7% in the assay with NCI/ADR-RES ovarian; 10.3% with T-47D breast; 40.8% in the assay on BT-549 breast; 28% in the assay with MDA-MB-435 melanoma. The growth was 28% in the assay on SW-620 colon; 20.3% in the assay on MCF7 breast; 22.7% with HCT-116 colon; 57.7% in the assay on HCC-2998 colon; 39% in the assay with KM12 colon.

Turning to `CC1(C)CC2=C3C=C[C@@H]4[C@@]5(C)CC[C@H](O)C(C)(C)[C@@H]5CC[C@@]4(C)[C@]3(C)CC[C@@]2(C(=O)O)CC1=O`, the growth in the assay on RPMI-8226 leukemia is 4.49% (active); with OVCAR-8 ovarian, 62.6%; with OVCAR-5 ovarian, 99.5%; in the assay with OVCAR-4 ovarian it was 38%; in the assay on SK-OV-3 ovarian, 75.9%; in the assay on IGROV1 ovarian, 35.3%. Besides, the growth is 22.2% in the assay with OVCAR-3 ovarian; 73% in the assay on HS 578T breast; 61.2% with NCI/ADR-RES ovarian; 42.2% with T-47D breast; 36.7% in the assay with BT-549 breast; 39.4% with MDA-MB-435 melanoma. For the same compound, the growth was 43.8% with SW-620 colon; 31.9% in the assay with MCF7 breast; 12.8% in the assay on HCT-116 colon; 70.3% in the assay with HCC-2998 colon; 42.6% in the assay with KM12 colon.

Regarding `C=C1C(=O)O[C@H]2[C@H]1CC/C(COC(=O)NCCCCCCCCNC(=O)OC/C1=C/CC[C@@]3(C)O[C@H]3[C@H]3OC(=O)C(=C)[C@@H]3CC1)=C\CC[C@@]1(C)O[C@@H]21`, the growth in the assay with RPMI-8226 leukemia was -42.8% (active); in the assay with OVCAR-8 ovarian, -51.2% (active); with OVCAR-5 ovarian, -79.6% (active); in the assay with OVCAR-4 ovarian, -82.9% (active); in the assay with SK-OV-3 ovarian, 34.4%; in the assay on IGROV1 ovarian it was -74.3% (active). Also, the growth was -94.1% (active) in the assay with OVCAR-3 ovarian; 17.4% in the assay on HS 578T breast; 43.9% in the assay with NCI/ADR-RES ovarian; -45.7% (active) in the assay with T-47D breast; -88.2% (active) with BT-549 breast; -89.9% (active) with MDA-MB-435 melanoma. The growth in the assay on SW-620 colon was -74.7% (active); with MCF7 breast, -55.2% (active); with HCT-116 colon, -79.2% (active); in the assay on HCC-2998 colon, -65.5% (active); in the assay on KM12 colon, -43.9% (active).

Consider `COc1ccc2cc(-c3cnc4nonc4n3)ccc2c1`, for which the growth is 0.566% (active) with RPMI-8226 leukemia; 23.9% with OVCAR-8 ovarian; 76% in the assay with OVCAR-5 ovarian; 50% in the assay with OVCAR-4 ovarian; 71% in the assay on SK-OV-3 ovarian; 60.3% in the assay on IGROV1 ovarian. Besides, the growth with OVCAR-3 ovarian is 11.1%; in the assay with HS 578T breast, 13.9%; with NCI/ADR-RES ovarian it was -4.57% (active); with T-47D breast, 15.5%; with BT-549 breast, 56.3%; in the assay with MDA-MB-435 melanoma, -14.9% (active). The growth with SW-620 colon was 26.9%; in the assay with MCF7 breast, 15.7%; with HCT-116 colon, 18.3%; with HCC-2998 colon, 59.3%; in the assay on KM12 colon, 23.1%.

Consider `COc1ccc2c(c1)c(-c1nc(-c3cn(C)c4ncccc34)cs1)cn2CCO`, for which the growth in the assay on RPMI-8226 leukemia is 50.5%; in the assay with OVCAR-8 ovarian, 73%; in the assay on OVCAR-5 ovarian, 76%; in the assay on OVCAR-4 ovarian, 45.5%; with SK-OV-3 ovarian it was 89.8%; in the assay with IGROV1 ovarian, 85.2%. Besides, the growth was 99.1% in the assay with OVCAR-3 ovarian; 80.9% in the assay on HS 578T breast; 90% in the assay on NCI/ADR-RES ovarian; 10.1% in the assay with T-47D breast; 76.9% in the assay with BT-549 breast; 86.5% in the assay with MDA-MB-435 melanoma. Also, the growth with SW-620 colon was 93.6%; with MCF7 breast it was 12%; in the assay with HCT-116 colon it was 74.2%; with HCC-2998 colon, 95.1%; in the assay on KM12 colon it was 49.5%.

For `CC(C)c1ccc(-n2c(=S)[nH]c3sc4c(c3c2=O)CCC(=O)C4)cc1`, the growth is 15.9% in the assay on RPMI-8226 leukemia; 49.9% in the assay with OVCAR-8 ovarian; 68.2% with OVCAR-5 ovarian; 46.5% in the assay with OVCAR-4 ovarian; 84.3% with SK-OV-3 ovarian; 63.1% in the assay with IGROV1 ovarian. Moreover, the growth with OVCAR-3 ovarian is 53%; with HS 578T breast, 32.4%; with NCI/ADR-RES ovarian it was 44%; in the assay on T-47D breast, 11.7%; in the assay with BT-549 breast, 26.3%; in the assay with MDA-MB-435 melanoma, 91.8%. Further, the growth is 48.5% with SW-620 colon; 85.4% with MCF7 breast; 53.5% in the assay with HCT-116 colon; 40.1% in the assay with HCC-2998 colon; 18.6% in the assay with KM12 colon.

`Cc1ccc2[nH]c(-c3ccc(S(C)(=O)=O)cc3)c(/C=N/N=C(N)N)c2c1`: the growth is 39.2% in the assay with RPMI-8226 leukemia; 58.4% in the assay with OVCAR-8 ovarian; 101% in the assay on OVCAR-5 ovarian; 90.7% in the assay with OVCAR-4 ovarian; 57.7% in the assay on SK-OV-3 ovarian; 76.2% in the assay with IGROV1 ovarian. In addition, the growth in the assay with OVCAR-3 ovarian was 27.6%; in the assay on HS 578T breast, 50.5%; with NCI/ADR-RES ovarian it was 49.4%; in the assay on T-47D breast, 67.8%; with BT-549 breast, 76.9%; in the assay on MDA-MB-435 melanoma, -21.9% (active). Also, the growth in the assay with SW-620 colon was 36.4%; with MCF7 breast it was 64.6%; with HCT-116 colon it was 24.4%; with HCC-2998 colon, 74%; in the assay on KM12 colon, 46.1%.

Take `C/C(=C(/c1ccc(Cl)cc1)c1ccc(OCCCN(C)C)cc1)c1ccc(Cl)cc1`: the growth with RPMI-8226 leukemia was 55.6%; with OVCAR-8 ovarian, 96.1%; in the assay with OVCAR-5 ovarian it was 101%; with OVCAR-4 ovarian, 104%; in the assay with SK-OV-3 ovarian, 120%; with IGROV1 ovarian it was 85.7%. Moreover, the growth is 86.3% in the assay on OVCAR-3 ovarian; 87.1% in the assay on HS 578T breast; 97.7% in the assay on NCI/ADR-RES ovarian; 69.1% in the assay on T-47D breast; 92.6% in the assay on MDA-MB-435 melanoma; 64% with SW-620 colon. Besides, the growth in the assay with MCF7 breast was 34.3%; in the assay with HCT-116 colon, 52.4%; in the assay on HCC-2998 colon, 101%; in the assay with KM12 colon it was 79.9%.
